# Results reported in PubChem BioAssay AID485344 (National Center for Advancing Translational Sciences (NCATS), 2010).
# Several values for one entry are separate records, joined by “and”; a condition that tells them apart may be missing. Identical values can stand only once. Screen size: about 340,000 compounds; about 6,900 (2%) were called active. Cut-off read from the data, not from the text of the source: active = inhibition above about 30%; inactive = below that, where a call was filed. This excerpt belongs to a sample that is enriched for actives. Some structures have more than one record in an assay (separate samples or runs), and their calls can disagree.
# Molecular target: D(2) dopamine receptor (Homo sapiens) (UniProt P14416)
# Sequence (P14416 whole entry, looked up): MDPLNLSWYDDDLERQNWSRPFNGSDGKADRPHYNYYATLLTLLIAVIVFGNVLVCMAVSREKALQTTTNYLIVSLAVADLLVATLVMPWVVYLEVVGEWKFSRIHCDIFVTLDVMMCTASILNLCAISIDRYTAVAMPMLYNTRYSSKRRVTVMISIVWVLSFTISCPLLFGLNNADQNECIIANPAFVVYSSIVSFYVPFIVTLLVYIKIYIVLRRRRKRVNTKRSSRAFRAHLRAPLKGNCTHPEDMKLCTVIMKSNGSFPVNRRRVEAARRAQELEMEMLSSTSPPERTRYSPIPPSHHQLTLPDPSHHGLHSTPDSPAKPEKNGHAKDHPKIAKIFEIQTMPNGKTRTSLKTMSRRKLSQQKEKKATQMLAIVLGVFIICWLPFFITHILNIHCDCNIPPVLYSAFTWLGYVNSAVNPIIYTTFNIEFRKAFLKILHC
# Experiment: HTS Assay for Allosteric Antagonists of the Human D2 Dopamine Receptor: Primary Screen for Antagonists; note: 0% is about no effect
# Conditions: HEK293 TREx D2 cells, calcium flux, dopamine EC80; at 10 µM; stronger effect = higher value
# Source text: NIH Chemical Genomics Center [NCGC] NIH Molecular Libraries Probe Centers Network [MLPCN] MLPCN Grant: NS064831-01 Assay Submitter (PI): David Sibley Dopamine receptors (DARs) are involved in the etiology and/or therapy of a number of neuropsychiatric and endocrine disorders. For instance, all receptor-based antiparkinsonian drugs work via stimulating the D2 DAR subtype whereas all FDA-approved antipsychotic agents are antagonists of this receptor. […] There are three different types of allosteric modulators that we are seeking, two of which will stimulate or augment receptor signaling, allosteric agonists and potentiators, while the third, allosteric antagonists, will attenuate receptor signaling. The present primary screening assay measures compound antagonism after an EC80 addition of dopamine by tracking calcium flux in a […], inducible Hek293 Trex D2 cell line.
# Freshly passaged cells are plated in 1536 well black, clear bottom plates at a density of 4000 cells/well in 3 ul of complete media containing 1x tetracycline inducer. After an overnight incubation at 30 C in 5% CO2, cells are loaded with 2 ul of the no wash Calcium Assay Kit (ABD Bioquest) and incubated at room temperature for 30 to 90 minutes. Agonist read: A 10 cycle (1 second/cycle) baseline measurement is taken and then the FDSS online 1536 pintool delivers 23 nl of compound library (as well as dopamine controls) to the plate. The plate is measured for kinetically at 1 cycle/sec for 180 seconds. Following the 180 second read, 1 ul of an EC80 (negative modulation assay) is delivered by an onboard pipette head. Measurements are taken kinetically for an additional 180 seconds.
row,Structure (SMILES),inhibition
1,COc1ccc(CNC(=O)c2ccc(NS(=O)(=O)c3ccc4[nH]c(=O)[nH]c4c3)cc2)cc1OC,-22.9% (inactive)
2,O=C(c1cccc(Cl)c1)N1CCN(Cc2ccccc2)CC1,7.63% (inactive)
3,O=C(NNC(=O)c1cc(S(=O)(=O)N2CCCCC2)ccc1Cl)c1ccccc1O,9.25% (inactive)
4,COc1ccccc1N1CC(O)=C(c2nc3ccccc3s2)C1=N,16.1% (inactive)
5,CN(CCC(=O)Nc1cc(S(=O)(=O)N(C)C)ccc1Cl)CC(=O)Nc1ccc(F)cc1,50.6% (active)
6,COc1cccc(C(=O)NCCS(=O)(=O)NCC2CCCO2)c1 (stereo unspecified),8.23% (inactive)
7,CC(C)c1ccc2c(c1)c(SC(C)(C)C)c(CC(C)(C)C(=O)O)n2Cc1ccc(Cl)cc1,6.19% (inactive) and 47.1% (active)
8,COc1ccccc1CNC(=O)c1ccc(CS(=O)(=O)c2ccccc2)o1,22.7% (inactive)
9,O=C(C1CC(=O)N(c2ccc(Br)cc2)C1)N1CCCC1 (stereo unspecified),-3.05% (inactive)
10,COc1cccc(-c2cc(C(=O)N3CCN(c4ccccc4OC)CC3)no2)c1,3.44% (inactive)
11,Nc1nnc(SCn2nnc3ccccc3c2=O)s1,-2.28% (inactive)
12,O=C(c1cn(-c2ccccc2)nc1-c1cccnc1)N1CCN(S(=O)(=O)c2ccccc2F)CC1,17.6% (inactive)
13,CCN(C(=O)COC(=O)/C=C/c1nc2ccccc2s1)C1CCS(=O)(=O)C1 (stereo unspecified),31.7% (active)
14,O=C(C1CCC1)N1CCN(S(=O)(=O)c2ccc([N+](=O)[O-])cc2)CC1,-8.41% (inactive)
15,COc1ccccc1-c1nn(Cc2ccccc2)cc1C(=O)N1CCN(c2ncccn2)CC1,-14.3% (inactive)
16,O=C(/C=C/c1ccccc1[N+](=O)[O-])OCC(=O)N1CCCC1,4.52% (inactive)
17,COc1ccccc1NS(=O)(=O)c1ccc(C)c(C(=O)NCC(c2ccco2)N(C)C)c1 (stereo unspecified),7.48% (inactive)
18,O=C(C1Cc2ccccc2CN1C(=O)c1ccco1)N1CCN(c2ccccc2)CC1 (stereo unspecified),-4.55% (inactive)
19,COc1ccc(C2(C)ON(c3ccccc3C(F)(F)F)C2=O)cc1 (stereo unspecified),-4.74% (inactive)

row,Structure (SMILES),inhibition
1,O=C(c1ccncc1)N1CCN(S(=O)(=O)c2cccc([N+](=O)[O-])c2)CC1,4.87% (inactive)
2,Clc1ccc(CN2CCCCCC2)cc1Cl,26.4% (inactive)
3,CC(C)CN(C(=O)CSc1nncn1C)C1CCS(=O)(=O)C1 (stereo unspecified),-28.1% (inactive)
4,N#Cc1ccc(CSc2ncccn2)cc1,-5.83% (inactive)
5,Cc1ccc(S(=O)(=O)N(C)CC(=O)NCC(c2ccc(F)cc2)N2CCOCC2)cc1 (stereo unspecified),12.3% (inactive)
6,Cc1cc(C)c(S(=O)(=O)N2CCC(C(=O)OCc3c(C)noc3C)CC2)c(C)c1,7.04% (inactive)
7,O=C(Cc1csc(Nc2nc(=S)[nH]c3ccccc23)n1)NCCCN1CCN(c2cccc(Cl)c2)CC1,69.4% (active)
8,Cc1cc(C(=O)COc2ccccc2Cl)c(C)n1C1CC1,-29.6% (inactive)
9,CN(CCOc1ccccc1)C(=O)c1cc(-c2ccco2)nc2ccccc12,3.66% (inactive)
10,CCC(C)N(C(=O)CSc1nnnn1-c1ccccc1OC)C1CCS(=O)(=O)C1 (stereo unspecified),-18.8% (inactive)
11,O=C(CN1C(=O)c2cccnc2Oc2ccc(Cl)cc21)Nc1ccc(F)cc1,32.7% (active)
12,CCOc1ccc(NC(=O)CN(C)C(=O)c2cccc(S(=O)(=O)N3CCCC3)c2)cc1OCC,-1.88% (inactive)
13,CCOC(=O)C1CCN(C(=O)Cn2nc(C)c3c(C)n(-c4ccccc4)nc3c2=O)CC1,2.33% (inactive)
14,CCN1CCCC1CNC(=O)c1cc2c(=O)n(C)c3ccccc3c2n1C (stereo unspecified),-1.94% (inactive)
15,CCOC(=O)[C@H]1[C@H]2COc3ccc(C)cc3[C@@H]2N2C(=O)CN(Cc3ccc(F)cc3)C(=O)[C@@]12C,-3.67% (inactive)
16,O=C(NC(=S)N1CCN(Cc2ccccc2)CC1)c1ccccc1,31.2% (active)
17,Cc1ccc(NC(=O)C(C)OC(=O)Cc2c[nH]c3ccccc23)cc1S(=O)(=O)N1CCOCC1 (stereo unspecified),-4.91% (inactive)
18,CCC(C)[C@H]1COCCS(=O)(=O)N1Cc1ccc(C)cc1 (stereo partly specified),36.6% (active)
19,CCOC(=O)CSc1nnc(-c2ccco2)n1C,25.3% (inactive)

row,Structure (SMILES),inhibition
1,CN(CC(=O)NCc1ccc2c(c1)OCO2)CC(=O)Nc1ccc(F)c(F)c1F,-25.8% (inactive)
2,CN1CCN(S(=O)(=O)c2cccc(C(=O)Nc3sccc3C#N)c2)CC1,0.535% (inactive)
3,CCC(C)CCN1CCN=C1N(C)C (stereo unspecified),-4.14% (inactive)
4,COc1ccc(CCNC(=O)COc2ccc3c(c2)OCO3)cc1,-6.03% (inactive)
5,COc1ccc(Cl)cc1NC(=O)CNc1ccccc1F,0.751% (inactive)
6,CC(C)c1ccc(NC(=O)Cn2ncc3ccccc32)cc1,32.4% (active)
7,O=C(CNC(=O)c1ccc2ccccc2c1)Nc1ncccc1O,6.52% (inactive)
8,CC(C)c1ccc(OCC(O)CN2CCN(c3ccccn3)CC2)cc1 (stereo unspecified),74.5% (active)
9,Cc1ccc(NC(=S)N(CCN(C)C)Cc2cccs2)cc1C,12.4% (inactive)
10,CCC(CC)C(=O)Nc1ccc(S(=O)(=O)Nc2nccs2)cc1,32.1% (active)
11,COc1ccc(C(=O)NC2CC2)cc1OC1CCN(Cc2ccc(SC)cc2)CC1,2.51% (inactive)
12,O=C(Nc1ccc(-n2cccn2)cc1)C1CCN(Cc2ccsc2)CC1,0.479% (inactive)
13,OCCNCc1cccc(OCc2ccccc2Cl)c1,1.43% (inactive)
14,CCN(CC(=O)Nc1c(F)cccc1F)C(=O)C1CCC1,-5.66% (inactive)
15,CCC1(CC)Cc2ccccc2-c2nc3ccccc3c(=O)n21,5.55% (inactive)
16,CC(=O)c1cccc(NC(=O)CN2C(=O)c3cccnc3Oc3ccc(Cl)cc32)c1,8.77% (inactive)
17,O=C(COC(=O)c1ccccc1Cl)NC1CCCCCCC1,40.2% (active)
18,Cc1c(C(=O)OCC(=O)N2CCCC2=O)oc2ccccc12,10.7% (inactive)
